Experimental data reported in PubChem BioAssay AID504660 (National Center for Advancing Translational Sciences (NCATS), 2011).
Out of some 360,000 compounds screened, about 3,700 (1%) were called active. Only a selection was taken, and actives are over-represented in it overall. Values without a mark were called inactive. Cut-off read from the data, not from the text of the source: active = activation above about 30%; inactive = the rest.
Note: 0% is about no effect.

The compounds below were run against D(1A) dopamine receptor (Homo sapiens) (UniProt P21728) (assay: Allosteric Agonists of the Human D1 Dopamine Receptor: qHTS). Conditions: HEK293 T-REx D1 cells, calcium flux, agonist mode; at 2 µM; stronger effect = higher value.
Sequence of D(1A) dopamine receptor (Homo sapiens) (P21728 whole entry, looked up): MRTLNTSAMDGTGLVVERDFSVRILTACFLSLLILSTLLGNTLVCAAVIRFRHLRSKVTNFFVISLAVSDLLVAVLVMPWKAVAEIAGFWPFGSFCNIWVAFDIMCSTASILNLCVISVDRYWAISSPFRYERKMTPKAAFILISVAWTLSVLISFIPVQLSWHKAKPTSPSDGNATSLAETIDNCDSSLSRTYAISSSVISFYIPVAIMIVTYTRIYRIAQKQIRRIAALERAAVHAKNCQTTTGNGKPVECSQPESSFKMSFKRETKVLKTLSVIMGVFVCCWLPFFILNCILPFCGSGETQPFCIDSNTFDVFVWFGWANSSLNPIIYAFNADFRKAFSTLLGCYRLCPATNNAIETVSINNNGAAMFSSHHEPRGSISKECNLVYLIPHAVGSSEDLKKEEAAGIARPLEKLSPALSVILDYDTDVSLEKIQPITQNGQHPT
Text: NIH Chemical Genomics Center [NCGC] NIH Molecular Libraries Probe Centers Network [MLPCN] MLPCN Grant: NS064831-01 Assay Submitter (PI): David Sibley Dopamine receptors (DARs) are involved in the etiology and/or therapy of a number of neuropsychiatric and endocrine disorders. For instance, all receptor-based antiparkinsonian drugs work via stimulating the D1 DAR subtype whereas all FDA-approved antipsychotic agents are antagonists of this receptor. […] There are three different types of allosteric modulators that we are seeking, two of which will stimulate or augment receptor signaling, allosteric agonists and potentiators, while the third, allosteric antagonists, will attenuate receptor signaling. The present primary screening assay measures compound agonism by tracking calcium flux in a […], inducible Hek293 Trex D1 cell line.
Freshly passaged cells are plated in 1536 well black, clear bottom plates at a density of 4000 cells/well in 3 ul of complete media containing 1x tetracycline inducer. After an overnight incubation at […] in 5% CO2, cells are loaded with 2 ul of the no wash Calcium Assay Kit (ABD Bioquest) and incubated at room temperature for 30 to 90 minutes. Agonist read: A 10 cycle (1 second/cycle) baseline measurement is taken and then the FDSS online 1536 pintool delivers 23 nl of compound library (as well as dopamine controls) to the plate. The plate is measured for kinetically at 1 cycle/sec for 180 seconds and is considered to be the agonist portion of the assay (eg, compounds which activate a positive calcium response during this portion are flagged as potential agonists). Following the 180 second read, 1 ul of either an EC20 (positive modulation assay) or EC80 (negative modulation assay) is delivered by an onboard pipette head. Measurements are taken kinetically for an additional 180 seconds.
With CCOc1ccc(-n2c(C)nc3c(cnn3-c3ccc(C)cc3)c2=O)cc1 the activation was 0.209%.
Cc1ccc(CNC(=O)Cn2c(=O)ccc3cc(S(=O)(=O)N4CCCC4)ccc32)cc1 was tested, and the activation was -0.173%.
In the case of Cc1c(Cl)cccc1NC(=O)C1CCCN(C(=O)c2cnn(-c3ccccc3)c2-n2cccc2)C1 (stereo not drawn), the activation is reported as 4.43%.
Work on CCCCN(CC)C(=O)c1c[nH]c2ccc(S(=O)(=O)Nc3cccc(OC)c3)cc2c1=O yielded an activation of 1.98%.
Work on CC(O)c1nc2ccccc2n1Cc1ccc([N+](=O)[O-])cc1 (stereo not drawn) yielded an activation of 0.897%.
CCCS(=O)(=O)c1c(Nc2ccccc2C)sc(C(=O)c2ccccc2)c1N was tested, and the activation was 32.6% (active).
CCc1ccccc1NC(=O)c1ccc(F)c(S(=O)(=O)NC2CCCCCC2)c1 showed an activation of -1.43%.
With CN(C(=O)CN(CCO)CC(=O)N(C)C(C)(C)Cc1ccccc1)C(C)(C)Cc1ccccc1 the activation was 40.5% (active).
With COc1ccc(Cn2ccc3nc(C)c(C(=O)Nc4ccc(C)c(F)c4)cc3c2=O)cc1 the activation was 2.43%.
In the case of Cc1ccc(C)c(N2CCN(CCCNC(=O)Nc3ccc(Cl)cc3)CC2)c1, the activation is reported as 65.5% (active).
CCOC(=O)c1ccc(NC(=O)C2CCN(S(=O)(=O)c3ccc4c(c3)CCCC(=O)N4)CC2)cc1 gave an activation of -0.195%.
In the case of COc1cc(OC)c(-n2cc(-c3ccc(Cl)cc3)[nH]c2=O)cc1Cl, the activation is reported as 87.1% (active).
With CN(C)c1ccc(C(=O)NCC(=O)OC(C(=O)Nc2cc(C(F)(F)F)ccc2Cl)c2ccccc2)cc1 (stereo not drawn) the activation was 1.69%.
In the case of CCOc1ccccc1CNC(=O)c1cnc2c(-c3ccc(OCC)c(OCC)c3)c(C)nn2c1C, the activation is reported as 1.83%.
For Cc1cc(Br)ccc1NC(=S)NC1CCCC1, the activation was 9.12%.
For O=C(Cn1nc(Cc2cccnc2)c2ccccc2c1=O)NCC1COc2ccccc2O1 (stereo not drawn), the activation was 0.536%.
With Cc1nn(-c2ccc(N3CCCCC3)nn2)c(C)c1CCC(=O)NCc1ccccc1F the activation was -0.954%.
CCN(Cc1ccccc1)Cc1c(O)ccc2c(=O)c(-c3ccc(Cl)cc3Cl)coc12 gave an activation of -1.31%.
In the case of c1ccc2c(c1)C(=NC1CCCCC1)NC2=NC1CCCCC1, the activation is reported as 30.7% (active).
With CC/C(=N\NC(=S)NC(C)C)c1ccc(OC(F)F)cc1 the activation was 0.526%.
Work on COc1ccc(NC(C)=O)cc1NC(=O)CN1CCN(C2c3ccccc3-c3ccccc32)CC1 yielded an activation of 1.82%.
In the case of O=C(CNC(=O)c1ccccc1)OC(C(=O)Nc1cc([N+](=O)[O-])ccc1F)c1ccccc1 (stereo not drawn), the activation is reported as 1.22%.
Cc1cccc(N2CCN(S(=O)(=O)c3ccc4[nH]c5c(c4c3)CCCCC5)CC2)c1C was tested, and the activation was 2.57%.
For CC1(c2ccc(Cl)cc2Cl)NC(=O)N(CC(=O)Nc2cccnc2Cl)C1=O (stereo not drawn), the activation was 3.86%.
For CCCC(=O)Nc1ccc2oc(-c3ccc(O)c(Br)c3)nc2c1, the activation was 3.7%.
Compound CN(C)c1ccc(C(CNS(=O)(=O)c2cc(F)ccc2F)N2CCOCC2)cc1 (stereo not drawn) has an activation of 5.52%.
COc1ccc(CNC(=O)Cn2nnc(-c3ccc(S(C)(=O)=O)cc3)n2)cc1 gave an activation of -0.202%.
Work on Cc1ccccc1CSc1nnc(-c2ccccc2)c(=O)[nH]1 yielded an activation of 0.158%.
Cc1cccc2cc3c(N)c(C(=O)N4CCCc5ccccc54)sc3nc12 was tested, and the activation was 60.4% (active).
For O=C(Cn1cnc2c(oc3ccccc32)c1=O)Nc1ccc(OC(F)(F)F)cc1, the activation was 26.6%.
CSC1=NCCN1C(=O)Cc1cccc2ccccc12 gave an activation of 1.65%.
Compound CCOc1cc(CNC(=O)c2sc3ncnc(N(C)C4CCCCC4)c3c2C)ccc1OC has an activation of 2.38%.
CCOC(=O)c1[nH]c(C)c(CCC(=O)NCc2ccccc2C)c1C gave an activation of -0.942%.
With COc1ccc(CCNC(=O)CCCn2c(=O)c3ccccc3n(Cc3ccc(C)cc3)c2=O)cc1OC the activation was -2.01%.
For COc1cc(CNCc2ccc(OC)c3ccccc23)cc(OC)c1OC, the activation was 36.9% (active).
In the case of CCSC1=NCCN1C(=O)c1ccc(S(=O)(=O)N(CC)CC)cc1, the activation is reported as 1.17%.
Cc1ccccc1NC(=S)NC(=O)Cc1ccc(Cl)cc1 was tested, and the activation was 69.1% (active).
Compound COc1ccccc1Cn1c(CO)nc2ccccc21 has an activation of 2.48%.
Work on O=S(=O)(NC1CC1)c1ccc2c3c(cccc13)CC2 yielded an activation of 2.42%.
Cc1ccc(CNC(=O)c2cccc3c2C(=O)c2ccc(N4CCC(C)CC4)cc2S3(=O)=O)cc1 was tested, and the activation was 179% (active).
CC1Cc2cc(S(=O)(=O)CCC(=O)NCc3ccc(Cl)cc3)ccc2N1C(=O)C1CC1 (stereo not drawn) was tested, and the activation was 14%.
In the case of S=C(Nc1ccc(Br)cc1)NC1CCN(Cc2ccccc2)CC1, the activation is reported as 39.5% (active).
COc1ccc(S(=O)(=O)NCc2cccn2Cc2cccc(C)c2)cc1 gave an activation of 23.9%.
For Cc1cccc2sc(N(CCCN(C)C)C(=O)CCS(=O)(=O)c3ccccc3)nc12, the activation was 44.5% (active).
O=C(CCCN1CCc2[nH]c3ccc(F)cc3c2C1)c1ccc(F)cc1 was tested, and the activation was 56.3% (active).
O=C(CSc1ncc(CO)n1Cc1ccc(Cl)cc1)NCc1ccc(F)cc1 was tested, and the activation was -0.41%.
CCOC(=O)c1c(C)[nH]c(C)c1S(=O)(=O)NCC(=O)NCc1cccc(C)c1 showed an activation of 6.99%.
O=[S+]([O-])(c1ccc2c(c1)OCCO2)N1CCN([S+](=O)([O-])c2c(Cl)cc(Cl)cc2Br)CC1 showed an activation of 0.0145%.
Work on COc1ccc(NC(=O)CSC2=Nc3ccccc3C3=NC(CC(=O)NCc4ccccc4OC)C(=O)N23)cc1Cl (stereo not drawn) yielded an activation of 4.46%.
In the case of N=c1n(Cc2ccc(Cl)cc2)c2ccccc2n1CC(O)c1ccco1 (stereo not drawn), the activation is reported as 92.6% (active).
With N=c1c2c(-c3ccccc3)c(-c3ccccc3)n(Cc3ccccc3)c2ncn1CCCO the activation was 112% (active).
CCOc1ccc(C(=O)NC2CCN(C(=O)Nc3ccccc3OC)CC2)cc1 showed an activation of 0.137%.
Cc1ccccc1OCc1ccc(-c2nc(C#N)c(N3CCCCC3)o2)o1 showed an activation of 1.07%.
In the case of CCOc1cccc(CC(=O)N2CCc3c([nH]c4ccccc34)C2c2ccc(F)cc2)c1OCC (stereo not drawn), the activation is reported as 2.49%.
Work on Cc1ccccc1NC(=O)CSC1=NCCN1 yielded an activation of 1.9%.
COc1ccc(NC(=O)C2CCCN(S(=O)(=O)c3c(C)[nH]c(=O)[nH]c3=O)C2)c(OC)c1 (stereo not drawn) was tested, and the activation was 3.17%.
COc1cccc(N2CCN(C(=O)CCCCCn3c(=O)[nH]c4ccccc4c3=O)CC2)c1 gave an activation of 3.15%.
For N#Cc1nc(Nc2cccc(Cl)c2)nc(NC2CCCC2)n1, the activation was 4.33%.
Work on CCc1c(C)sc(NC(=O)C2c3ccccc3Oc3ccccc32)c1C(=O)OC(C)C yielded an activation of -0.651%.
Cc1cc(C(F)(F)F)c(C#N)c(SCC(=O)NC2CC2)n1 was tested, and the activation was 2.38%.
Compound Nc1ccccc1Sc1cc(Cl)nnc1Cl has an activation of 0.62%.
CCCn1c(=N)n(CC(O)COc2ccccc2OC)c2ccccc21 (stereo not drawn) showed an activation of -0.594%.
For CCOc1ccccc1CNC(=O)c1ccc2c(c1)nc1n2CCC(C)C1 (stereo not drawn), the activation was -0.796%.
Cc1ccc(C)c(N2CCN(Cc3nnc(-c4ccccc4)o3)CC2)c1 showed an activation of 6.92%.
In the case of COc1ccccc1OCCC(=O)OCC(=O)NCc1ccccc1, the activation is reported as -0.432%.
For CC1=C(c2ccc(Cl)cc2)S(=O)(=O)N=C1N1CCN(c2cc(C)ccc2C)CC1, the activation was 7.7%.
In the case of CCCn1c2ccccc2c2cnn(CC(=O)N(CC)c3cc(C)ccc3C)c(=O)c21, the activation is reported as 3.04%.
For CCc1ccc(-c2nn(-c3ccccc3)cc2CSC(=N)N)cc1, the activation was 47.5% (active).
In the case of CC(C)/C=N/NC(=O)c1cc(Br)ccc1O, the activation is reported as 32.1% (active).
With COCCCNC(=O)c1ccc(NC(=O)c2nsc3ccccc23)cc1 the activation was -0.261%.
Work on COc1cc(OC)c(OC)cc1/C=C/c1nc2cc3ccccc3cc2c(=O)n1-c1ccc(F)c(Cl)c1 yielded an activation of 0.411%.
Work on CC(C)c1ccc(OCC(O)CN2CCN(c3ccccn3)CC2)cc1 (stereo not drawn) yielded an activation of 2.28%.
In the case of CN1C(=O)c2cccc3c(N)ccc(c23)C1=O, the activation is reported as 219% (active).
CCCCCCc1cc2cc(-c3nnc(-c4ccccc4)o3)c(=O)oc2cc1O was tested, and the activation was 297% (active).
In the case of Cc1cc(=O)c2cc(C(=O)Nc3cccc(C)c3C)ccc2[nH]1, the activation is reported as -0.195%.
Cc1ccc(S(=O)(=O)NCCNC(C)c2ccc(Br)cc2)cc1 (stereo not drawn) showed an activation of 6.77%.
With O=[S+]([O-])(c1ccc(OC(F)(F)F)cc1)N1CCN([S+](=O)([O-])c2ccc3c(c2)OCCO3)CC1 the activation was 4.97%.
Compound O=C(CCc1ccccc1)Nc1ccc(NC(=O)C2CC2)nc1 has an activation of 5.75%.
For CCCN(C(=O)Cn1cc(S(=O)(=O)N2CCN(c3ccccc3F)CC2)c2ccccc2c1=O)c1cccc(C)c1, the activation was 5.13%.
Work on Cc1cccc(NC(=O)c2cc3c(C)nn(-c4ccccc4)c3s2)c1 yielded an activation of 2.46%.
With Cc1cc2c(s1)c1cnn(Cc3cc(F)c(Cl)cc3Cl)c(=O)c1n2C the activation was -0.162%.
With Cc1ccccc1CNC(=O)Cn1c(C)c2cnn(-c3ccccc3)c(=O)c2c1C the activation was 3.52%.
CCOC(=O)c1cc2c(=O)n3ccccc3nc2n(CCCOC)c1=NC(=O)C(C)Oc1ccccc1 (stereo not drawn) showed an activation of -0.224%.
With O=C(Nc1cccc2cccnc12)C(F)(F)F the activation was 0.559%.
Compound O=C(CN1C(=O)/C(=C/c2ccccc2F)Sc2ccccc21)NCc1cccnc1 has an activation of 4.38%.
With COc1ccc(-c2nn3c(-c4ccc(OC)cc4)nnc3c3ccccc23)cc1 the activation was -0.437%.
For Cc1cc(NC(=O)c2ccc(-c3ccc(Cl)cc3)o2)cc(-c2nc3ncccc3o2)c1O, the activation was -0.471%.
C=CCOc1cccc(CNCc2cccnc2)c1 gave an activation of 3.75%.
